Experimental data as given in PubChem BioAssay (Tox21).
Records with an inconclusive call do not appear. A call without a number means that no potency is given here. Unmarked numbers belong to inactive results. The source made the active and inactive calls. Unless noted, calls follow the shape of the dose curve; as a rule, active = well fitted curve in the direction sought with a large enough effect in the repeat runs; inconclusive = weak or mixed curves; inactive = no such curve, though single readings can be large; an effect the other way counts as inactive or inconclusive.

Assays:
[1] = qHTS assay to identify small molecule that activate the aryl hydrocarbon receptor (AhR) signaling pathway - cell viability counter screen (AID 743086); also: nearly all actives have a fitted effect of over 45% in size; also: potency is read from the fitted curve at half-maximal effect
Procedure, shortened: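 HepG2-AhR-luc (HG2L7.5c1) cells, 4000/well, were preincubated 5 h at 37C, exposed to compound in qHTS format for 24 hr at 37C, then given CellTiter-Fluor for 30 min; viability was read as fluorescence in the reporter wells.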

[2] = target: Peroxisome proliferator-activated receptor gamma (Homo sapiens) (UniProt P37231); test: qHTS assay to identify small molecule agonists of the peroxisome proliferator-activated receptor gamma (PPARg) signaling pathway (AID 743094; active = well fitted activation curve with a large enough effect in the signal ratio in the repeat runs, not every such curve was filed as active; the % refers to the signal ratio; also: potency is read from the fitted curve at half-maximal effect)
Procedure, shortened: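 Cells from the PPARg UAS-bla HEK293H line are plated and incubated 5 h at 37C. Compounds in DMSO are pinned in and left 17 h at 37C. LiveBLAzer B/G substrate is then added for 1 h at room temperature before fluorescence is measured.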

[3] = target: Peroxisome proliferator-activated receptor gamma (Homo sapiens) (UniProt P37231); test: qHTS assay to identify small molecule antagonists of the peroxisome proliferator-activated receptor gamma (PPARg) signaling pathway (AID 743191; calls by dose curve; also: series mostly up to about 63 µM; nearly all actives have a fitted effect of over 30% in size)
Procedure, shortened: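 GeneBLAzer PPARg UAS-bla HEK293H cells carrying a UAS-driven beta-lactamase reporter were plated at 3000 cells/well, preincubated 5 h at 37C, then given compound for 17 h at 37C; LiveBLAzer B/G FRET substrate was read after 1 h at room temperature.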

[4] = qHTS assay to identify small molecule antagonists of the peroxisome proliferator-activated receptor gamma (PPARg) signaling pathway - cell viability counter screen (AID 743194); also: nearly all actives have a fitted effect of over 55% in size
Procedure, shortened: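 PPARg-UAS-bla HEK293H cells were plated, rested 5 h at 37 C, then treated with compounds plus rosiglitazone (50 nM final) for 17 h at 37 C; viability was then read by CellTiter-Glo luminescence after 30 min at room temperature.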

[5] = qHTS assay for small molecule agonists of the antioxidant response element (ARE) signaling pathway - cell viability counter screen (AID 743203; calls by dose curve; also: nearly all actives have a fitted effect of over 55% in size)
Procedure, shortened: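 Cytotoxicity was tested in parallel with the ARE reporter screen. ARE-bla HepG2 cells were exposed to compounds for 16 hrs, and viability was taken from CellTiter-Glo luminescence.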

[6] = qHTS assay to identify small molecule agonists of the peroxisome proliferator-activated receptor delta (PPARd) signaling pathway - cell viability counter screen (AID 743211); also: nearly all actives have a fitted effect of over 55% in size
Procedure, shortened: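 PPARd-bla HEK293H cells (UAS-beta-lactamase reporter) were treated with compounds for 17 h at 37 C. Viability was then read in the same wells by CellTiter-Glo luminescence after 30 min at room temperature.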

[7] = target: Peroxisome proliferator-activated receptor delta (Homo sapiens) (UniProt Q03181); test: qHTS assay to identify small molecule agonists of the peroxisome proliferator-activated receptor delta (PPARd) signaling pathway (AID 743212; calls by dose curve)
Procedure, shortened: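 Cells expressing a UAS-driven beta-lactamase reporter (PPARd-bla HEK293H) were given test compounds after a 5 h settle and kept at 37 C. Reporter activity was then measured as FRET fluorescence using LiveBLAzer B/G substrate.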

[8] = qHTS assay to identify small molecule antagonists of the peroxisome proliferator-activated receptor delta (PPARd) signaling pathway - cell viability counter screen (AID 743213); also: nearly all actives have a fitted effect of over 50% in size
Procedure, shortened: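 PPARd-bla HEK293H cells were treated with compounds plus agonist L165041 (300 nM final) for 17 h at 37 C. Viability was then read in the same wells by CellTiter-Glo luminescence after 30 min at room temperature.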

[9] = target: Peroxisome proliferator-activated receptor delta (Homo sapiens) (UniProt Q03181); test: qHTS assay to identify small molecule antagonists of the peroxisome proliferator-activated receptor delta (PPARd) signaling pathway (AID 743215; active = well fitted inhibition curve with a large enough effect in the signal ratio in the repeat runs, not every such curve was filed as active; the % refers to the signal ratio;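 also: cells stimulated with agonist L165041 at 300 nM final during compound exposure; series mostly up to about 62 µM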)
Procedure, shortened: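 Cells: HEK293H with a UAS-driven beta-lactamase reporter responsive to PPARd. Compounds were co-added with L165041 (300 nM, final) and incubated 17 h at 37 C before a 2 h room-temperature FRET substrate step and fluorescence reading.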

[10] = target: Bile acid receptor (Homo sapiens) (UniProt Q96RI1); test: qHTS assay to identify small molecule antagonists of the farnesoid-X-receptor (FXR) signaling pathway (AID 743217; active = well fitted inhibition curve with a large enough effect in the signal ratio in the repeat runs, not every such curve was filed as active; the % refers to the signal ratio)
Procedure, shortened: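 Cells carrying a UAS-driven beta-lactamase reporter (GeneBLAzer FXR-UAS-bla HEK 293T) were plated and rested 5 h at 37 °C. Compounds in DMSO were added alongside chenodeoxycholic acid agonist at 50 uM final and left 16 h at 37 °C before FRET substrate readout.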

[11] = qHTS assay to identify small molecule agonists of the farnesoid-X-receptor (FXR) signaling pathway - cell viability counter screen (AID 743218); also: nearly all actives have a fitted effect of over 45% in size
Procedure, shortened: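 Cells were seeded, left 5 h at 37 C and 5% CO2, then dosed with compound in DMSO for 16 h. After the beta-lactamase FRET read, CellTiter-Glo was added and luminescence measured 30 min later.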

[12] = target: Vitamin D3 receptor (Homo sapiens) (UniProt P11473); test: qHTS assay to identify small molecule antagonists of the vitamin D receptor (VDR) signaling pathway (AID 743223; active = well fitted inhibition curve with a large enough effect in the signal ratio in the repeat runs, not every such curve was filed as active; the % refers to the signal ratio)
Procedure, shortened: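 VDR-bla cells were plated, incubated 4 h at 37C, then given compound and 1alpha,25-dihydroxyvitamin D3 (3 nM final). After 16 h at 37C, LiveBLAzer B/G FRET substrate was added for 2 h at room temperature and fluorescence read.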

[13] = qHTS assay to identify small molecule antagonists of the vitamin D receptor (VDR) signaling pathway - cell viability counter screen (AID 743225); also: nearly all actives have a fitted effect of over 50% in size
Procedure, shortened: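 VDR-bla HEK 293T cells, 4 h pre-incubation at 37C, then compound plus 1-alpha,25-dihydroxyvitamin D3 (3 nM final) for 16 h. After the beta-lactamase FRET read, CellTiter-Glo was added to the same wells; luminescence after 30 min at room temperature.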

[14] = qHTS assay for small molecule activators of the heat shock response signaling pathway - cell viability counter screen (AID 743209); also: nearly all actives have a fitted effect of over 50% in size
Procedure, shortened: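 Cytotoxicity counter screen run in parallel with the HSE beta-lactamase reporter, using the same wells. HeLa HSE-bla cells received compound for 5 h at 37 C; ATP-based CellTiter-Glo luminescence was measured after 30 min at room temperature.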

[15] = target: Bile acid receptor (Homo sapiens) (UniProt Q96RI1); test: qHTS assay to identify small molecule agonists of the farnesoid-X-receptor (FXR) signaling pathway (AID 743220; active = well fitted activation curve with a large enough effect in the signal ratio in the repeat runs, not every such curve was filed as active; the % refers to the signal ratio)
Procedure, shortened: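 FXR-UAS-bla HEK 293T cells carrying a UAS-driven beta-lactamase reporter were plated for 5 h at 37C/5% CO2, then exposed to DMSO-dissolved Tox21 10K compounds for 16 h at 37C. A LiveBLAzer B/G FRET substrate was loaded for 2 h at room temperature before fluorescence reading.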

[16] = qHTS assay to identify small molecule antagonists of the farnesoid-X-receptor (FXR) signaling pathway - cell viability counter screen (AID 743221; active = well fitted cell-killing curve with a large enough effect in the repeat runs, not every such curve was filed as active; also: nearly all actives have a fitted effect of over 50% in size)
Procedure, shortened: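 FXR-UAS-bla HEK 293T cells were treated with test compounds plus chenodeoxycholic acid (50 uM final) for 16 h at 37 C. Cell viability in the same wells was then read as CellTiter-Glo luminescence after 30 min at room temperature.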

[17] = target: Vitamin D3 receptor (Homo sapiens) (UniProt P11473); test: qHTS assay to identify small molecule agonists of the vitamin D receptor (VDR) signaling pathway (AID 743222; calls by dose curve)
Procedure, shortened: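 Cells carrying a VDR-driven beta-lactamase reporter are seeded at 2,000 per well and rested 4 h. Compounds in DMSO are added for 16 h at 37C, and FRET substrate fluorescence is measured after 2 h at room temperature.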

[18] = qHTS assay to identify small molecule agonists of the vitamin D receptor (VDR) signaling pathway - cell viability counter screen (AID 743224)
Procedure, shortened: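 Cells: VDR-bla, 2,000/well, settled 4 h. Treatment: compounds in DMSO, 16 h, 37C/5% CO2. Readout: CellTiter-Glo luminescence after 30 min RT.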

[19] = qHTS assay for small molecule activators of the heat shock response signaling pathway (AID 743210; active = well fitted activation curve with a large enough effect in the signal ratio in the repeat runs, with a control signal flat, not every such curve was filed as active; the % refers to the signal ratio;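 also: HeLa cells with beta-lactamase reporter driven by heat shock elements; series mostly up to about 63 µM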)
Procedure, shortened: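 Activation of heat shock element-controlled beta-lactamase expression is measured in HeLa cells by LiveBLAzer FRET fluorescence, with compound exposure lasting 5 h at 37 C and substrate loading 2.5 h at room temperature.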

[20] = qHTS assay for small molecule agonists of the antioxidant response element (ARE) signaling pathway (AID 743202; active = well fitted activation curve with a large enough effect in the signal ratio in the repeat runs, not every such curve was filed as active; the % refers to the signal ratio)
Procedure, shortened: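 Steps: seed ARE-bla HepG2 cells (2,000/well); incubate 5 h at 37 C; add compounds by pin tool; incubate 16 h at 37 C; add FRET substrate; read fluorescence after 2 h at RT.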

Sequence of Peroxisome proliferator-activated receptor delta (Homo sapiens) (Q03181 whole entry, looked up): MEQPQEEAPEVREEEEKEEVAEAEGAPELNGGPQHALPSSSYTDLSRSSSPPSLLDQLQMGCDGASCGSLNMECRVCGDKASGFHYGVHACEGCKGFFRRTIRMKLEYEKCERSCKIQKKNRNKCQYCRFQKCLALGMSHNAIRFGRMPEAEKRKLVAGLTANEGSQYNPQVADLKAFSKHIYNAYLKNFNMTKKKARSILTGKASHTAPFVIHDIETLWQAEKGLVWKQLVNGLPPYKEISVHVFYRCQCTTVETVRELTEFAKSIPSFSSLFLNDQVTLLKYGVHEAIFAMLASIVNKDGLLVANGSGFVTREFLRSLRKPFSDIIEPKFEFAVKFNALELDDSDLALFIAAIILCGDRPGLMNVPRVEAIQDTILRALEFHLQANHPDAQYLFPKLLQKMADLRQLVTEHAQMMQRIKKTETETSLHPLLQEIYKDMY
Sequence of Peroxisome proliferator-activated receptor gamma (Homo sapiens) (P37231 whole entry, looked up): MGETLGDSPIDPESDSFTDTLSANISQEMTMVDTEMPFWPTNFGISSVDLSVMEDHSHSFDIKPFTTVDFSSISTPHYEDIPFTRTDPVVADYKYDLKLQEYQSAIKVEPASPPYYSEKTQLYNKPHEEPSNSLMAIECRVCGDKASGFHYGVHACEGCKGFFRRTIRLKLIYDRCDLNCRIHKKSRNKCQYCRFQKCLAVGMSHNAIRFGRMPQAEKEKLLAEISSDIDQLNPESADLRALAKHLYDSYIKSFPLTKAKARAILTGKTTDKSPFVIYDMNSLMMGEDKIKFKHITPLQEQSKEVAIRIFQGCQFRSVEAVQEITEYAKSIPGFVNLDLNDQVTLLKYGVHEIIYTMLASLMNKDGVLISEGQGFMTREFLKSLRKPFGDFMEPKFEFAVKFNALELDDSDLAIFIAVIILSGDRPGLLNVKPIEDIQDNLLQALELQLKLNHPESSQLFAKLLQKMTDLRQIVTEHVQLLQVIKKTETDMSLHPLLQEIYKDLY
Sequence of Bile acid receptor (Homo sapiens) (Q96RI1 whole entry, looked up): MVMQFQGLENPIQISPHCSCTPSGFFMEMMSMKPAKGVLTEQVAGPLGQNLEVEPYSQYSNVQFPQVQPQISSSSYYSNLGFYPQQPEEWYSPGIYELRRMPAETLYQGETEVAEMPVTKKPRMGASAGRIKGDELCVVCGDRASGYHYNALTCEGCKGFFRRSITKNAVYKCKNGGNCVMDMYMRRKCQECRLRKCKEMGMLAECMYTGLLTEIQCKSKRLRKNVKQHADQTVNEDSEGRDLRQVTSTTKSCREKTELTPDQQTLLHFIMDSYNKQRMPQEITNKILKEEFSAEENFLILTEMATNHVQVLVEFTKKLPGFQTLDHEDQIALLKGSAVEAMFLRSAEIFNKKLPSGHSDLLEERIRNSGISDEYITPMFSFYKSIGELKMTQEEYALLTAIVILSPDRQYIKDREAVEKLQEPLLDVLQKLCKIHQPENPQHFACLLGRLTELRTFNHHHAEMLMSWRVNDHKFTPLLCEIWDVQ
Sequence of Vitamin D3 receptor (Homo sapiens) (P11473 whole entry, looked up): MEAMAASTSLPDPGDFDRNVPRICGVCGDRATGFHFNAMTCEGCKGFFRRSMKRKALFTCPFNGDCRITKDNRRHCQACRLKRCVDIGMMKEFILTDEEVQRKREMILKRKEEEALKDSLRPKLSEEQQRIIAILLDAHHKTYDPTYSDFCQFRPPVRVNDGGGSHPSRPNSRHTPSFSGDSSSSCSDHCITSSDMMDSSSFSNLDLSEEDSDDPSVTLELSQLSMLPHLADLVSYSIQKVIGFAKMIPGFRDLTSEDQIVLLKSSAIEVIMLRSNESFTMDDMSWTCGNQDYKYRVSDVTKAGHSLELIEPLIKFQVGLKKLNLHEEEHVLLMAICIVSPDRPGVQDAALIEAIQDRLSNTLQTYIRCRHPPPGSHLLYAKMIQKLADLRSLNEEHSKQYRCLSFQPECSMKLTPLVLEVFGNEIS

Row | Compound | Potency [1] | Potency [2] | Potency [3] | Potency [4] | Potency [5] | Potency [6] | outcome [7] | Potency [8] | outcome [9] | outcome [10] | Potency [11] | Potency [12] | Potency [13] | Potency [14] | outcome [15] | Potency [16] | outcome [17] | Potency [18] | outcome [19] | Potency [20]
1 | Cn1sccc1=O | inactive | inactive | inactive | inactive | inactive | inactive | inactive | inactive | inactive | inactive | inactive | inactive | inactive | – | – | – | – | – | – | –
2 | C=CC(=O)OCCOC(=O)CCC(=O)O | inactive | 54.9 µM (active) | inactive | inactive | inactive | inactive | – | – | inactive | inactive | – | inactive | inactive | inactive | inactive | inactive | inactive | inactive | – | –
3 | CCCC(=O)OCC | inactive | inactive | inactive | inactive | inactive | inactive | inactive | inactive | inactive | – | inactive | inactive | inactive | inactive | – | – | inactive | – | inactive | –
4 | CC1=CC(=O)/C(=C(/C)O)C(=O)O1 | inactive | inactive | – | inactive | inactive | inactive | inactive | inactive | – | inactive | inactive | – | inactive | – | inactive | – | inactive | inactive | inactive | inactive
5 | COCCO | inactive | inactive | – | inactive | inactive | inactive | inactive | inactive | – | – | – | inactive | inactive | inactive | – | – | inactive | inactive | inactive | inactive
6 | C1CCC2OC2C1 (configuration not stated) | inactive | inactive | inactive | – | inactive | inactive | inactive | inactive | inactive | – | inactive | inactive | – | inactive | – | inactive | inactive | inactive | inactive | –
7 | CN(C)CCCOc1nn(Cc2ccccc2)c2ccccc12 | inactive | inactive | – | inactive | inactive | – | inactive | – | inactive | – | inactive | – | inactive | inactive | – | inactive | – | inactive | inactive | –
8 | Cc1cc(C)c(S(=O)(=O)O)cc1N=Nc1cc(S(=O)(=O)O)c2ccccc2c1O | 27.3 µM (active) | inactive | – | inactive | inactive | inactive | – | inactive | inactive | – | inactive | inactive | inactive | inactive | – | inactive | inactive | inactive | inactive | –
9 | CCCC(C)C | inactive | inactive | – | inactive | inactive | inactive | inactive | – | inactive | – | – | inactive | – | inactive | – | inactive | inactive | inactive | inactive | inactive
10 | CCCCCCOC(=O)CCC | inactive | inactive | – | inactive | inactive | inactive | inactive | inactive | inactive | – | inactive | – | – | – | inactive | inactive | inactive | inactive | inactive | inactive
11 | O=C=NC1CCC(CC2CCC(N=C=O)CC2)CC1 (configuration not stated) | inactive | inactive | – | inactive | inactive | – | inactive | inactive | – | – | – | inactive | – | inactive | – | – | inactive | inactive | – | inactive
12 | CCCCCCCCN(C)C | inactive | inactive | inactive | – | inactive | inactive | – | inactive | – | – | inactive | – | inactive | inactive | – | inactive | inactive | inactive | – | inactive
13 | O=C(O)[C@@H]1[C@H]2C[C@H]3c4[nH]c5ccccc5c4CCN3C[C@@H]2CC[C@@H]1O | inactive | inactive | – | inactive | inactive | inactive | – | inactive | inactive | inactive | inactive | – | inactive | inactive | inactive | inactive | inactive | inactive | – | inactive
14 | C[Si](C)O[Si](C)(C)O[Si](C)(C)O[Si](C)C | inactive | inactive | inactive | – | inactive | inactive | – | – | – | – | inactive | inactive | inactive | inactive | – | inactive | inactive | inactive | – | inactive
15 | CN(C)CC[C@@H](c1ccc(Br)cc1)c1ccccn1 | inactive | inactive | inactive | – | inactive | – | – | inactive | inactive | inactive | inactive | – | inactive | inactive | inactive | – | – | inactive | inactive | –
16 | CCCCCOC(=O)COc1cc(N2C(=O)C3=C(CCCC3)C2=O)c(F)cc1Cl | inactive | inactive | – | inactive | inactive | inactive | – | inactive | – | – | – | inactive | inactive | inactive | – | inactive | inactive | inactive | inactive | –
17 | CCN(CC)CCc1nc(-c2ccccc2)no1 | inactive | inactive | – | inactive | inactive | inactive | – | inactive | inactive | – | inactive | – | inactive | inactive | – | inactive | – | inactive | inactive | –
18 | FC(F)(F)C(F)(F)C(F)(F)C(F)(F)C(F)(F)C(F)(F)CCI | inactive | inactive | – | inactive | inactive | inactive | inactive | inactive | inactive | inactive | inactive | inactive | inactive | – | inactive | – | inactive | inactive | – | inactive
19 | N#Cc1c(F)cccc1F | inactive | inactive | – | inactive | inactive | inactive | – | inactive | inactive | inactive | inactive | – | inactive | inactive | inactive | inactive | – | inactive | inactive | inactive
